Compound activity from PubChem.
IL-2 act: IL-2 activation. 0.065% of 360,000 active. activation, % (series mostly up to about 46 µM). IL-2 activation reporter assay, cell-based qHTS; stimulated with anti-CD3/CD4/CD28 beads; in transgenic mouse T cells. AID 652025; in the data active = activation above about 50%; inconclusive = mostly about 30% to 49%; note: 0% is about no effect
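Using fluorescent plate cytometry, EGFP and DsRed are detected in transgenic mouse T cells stimulated 18 h at 37 degrees C with antibody-coated beads after 60 min compound pretreatment.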
p53 reactivator: restores transcriptional activity of mutant p53. H1299 p53-A138V BP100-luciferase reporter, luminescence, 24 h. Potency, µM (doses to about 92.2 µM), for inactives: at the highest dose activity change, positive = activation, actives largely listed as activators. 0.063% of 320,000 active; note: potency is the fitted concentration of half-maximal effect; % of control where 0% means no effect; nearly all actives have a fitted effect of over 45% in size
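p53-null H1299 cells stably carrying temperature-sensitive p53-A138V and a BP100-luciferase reporter were pinned with compounds (4-point, 1:5 series) and held 24 hrs at 37 deg C. Luminescence was read 10 min after detection reagent.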
Nrf2 inh: Nrf2 pathway inhibition. A549 ARE-Fluc reporter, luciferase luminescence, 18-24 h. Potency, µM (top dose mostly 46 µM), inactives show at the top dose activity change, negative = inhibition, hits mostly inhibitors. AID 504444. 2.1% of 360,000 active; note: potency is the fitted concentration of half-maximal effect; % is set by controls: 0 for no effect and ±100 for the full control effect; nearly all actives have a fitted effect of over 60% in size
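In this cell-based qHTS, ARE-driven firefly luciferase in A549 cells reports Nrf2 activity; the luminescent signal after BugLite lysis is the measured value, with a prior CellTiter-Fluor read for cell health.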
A549 tox-1: counter-screen for Nrf2 inhibitors: cytotoxicity in A549 cells; Potency, µM (series often up to 46 µM), for the others: at the top dose activity change, negative = cytotoxicity, actives largely listed as inhibitors; 0.16% of 390,000 active; A549 ARE-Fluc cells, CellTiter-Fluor viability, 18-24 h; note: potency is the fitted concentration of half-maximal effect; % is set by controls: 0 for no effect and ±100 for the full control effect
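A549 ARE_Fluc cells in 5% FBS OPTI-MEM were exposed to compounds in concentration-response for 18-24 h at 37 deg C. Viability was read by CellTiter-Fluor fluorescence (Ex 405/Em 525) after 30 min, before the luciferase read.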
Nrf2 ARE act: activators of Nrf2 (ARE) signaling; AREc32 ARE-luciferase reporter (MCF7-derived line), luminescence, 24 h; Potency, µM (highest dose often 46.1 µM), inactives show at the top dose activation, hits mostly activators; 0.31% of 410,000 active; note: potency is the fitted concentration of half-maximal effect; % of control where 0% means no effect; nearly all actives have a fitted effect of over 65% in size
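ARE activation measured as luciferase luminescence (Steady-Glo, 30 min RT) in AREc32_Fluc cells after 24 hr compound exposure at 37 deg C, 5% CO2; cells seeded overnight at 1000/well in OPTI-MEM, 5% FBS.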
BRCA1 expr up: BRCA1 expression activation. MCF7-BRCA1-FFLuc reporter, luminescence, 48 h; response scale: scaled: vehicle 0%, 10 µM genistein 100%. Potency, µM (highest dose often 46.1 µM), for the others: at the highest dose activation, most hits filed as activators. 1.1% of 380,000 active; note: potency is the fitted concentration of half-maximal effect; nearly all actives have a fitted effect of over 80% in size
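Quantitative HTS in MCF7 cells stably reporting BRCA1 expression via firefly luciferase. Compound treatment lasts 48 h at 37 °C in phenol-red free MEM. Activation is expressed relative to genistein at 10 microM and DMSO.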
FLuc counter 3: blocks purified firefly luciferase in Nrf2 counterscreen; 4% of 1,400 active; purified firefly luciferase, luminescence inhibition; shares compounds with Nrf2 inh; AID 720522; Potency, µM (titrated, usually from 57.5 µM), for the others: at the highest dose activity change, negative = inhibition, actives largely listed as inhibitors; note: potency is the fitted concentration of half-maximal effect; % is set by controls: 0 for no effect and ±100 for the full control effect; nearly all actives have a fitted effect of over 65% in size
Target sequence (P08659 whole entry, looked up): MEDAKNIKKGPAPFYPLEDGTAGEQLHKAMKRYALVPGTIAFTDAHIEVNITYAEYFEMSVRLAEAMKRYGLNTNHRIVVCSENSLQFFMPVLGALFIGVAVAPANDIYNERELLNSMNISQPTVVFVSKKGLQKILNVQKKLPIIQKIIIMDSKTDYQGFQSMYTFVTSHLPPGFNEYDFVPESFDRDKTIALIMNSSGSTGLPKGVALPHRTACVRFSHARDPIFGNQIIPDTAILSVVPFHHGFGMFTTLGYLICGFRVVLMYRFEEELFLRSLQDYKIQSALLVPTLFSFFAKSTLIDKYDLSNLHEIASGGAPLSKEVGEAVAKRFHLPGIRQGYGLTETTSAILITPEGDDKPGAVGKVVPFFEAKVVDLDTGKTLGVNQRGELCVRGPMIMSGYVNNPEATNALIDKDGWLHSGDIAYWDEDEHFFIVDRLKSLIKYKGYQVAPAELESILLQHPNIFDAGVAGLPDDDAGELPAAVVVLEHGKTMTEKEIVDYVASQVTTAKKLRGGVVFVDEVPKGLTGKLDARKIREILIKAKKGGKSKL
A549 tox-2: toxic to A549 ARE-Fluc cells in Nrf2 counterscreen. shares compounds with Nrf2 inh. A549 ARE-Fluc cells, cytotoxicity counterscreen. Potency, µM (titrated, usually from 46.1 µM), for inactives: at the top dose activity change, negative = cytotoxicity, most hits filed as inhibitors. 2% of 1,400 active. AID 720523;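 note: potency is the fitted concentration of half-maximal effect; cells exposed to compounds for 18 to 24 hours; % is set by controls: 0 for no effect and ±100 for the full control effect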
ARE-Fluc inh: Nrf2 inhibition confirmed, A549 ARE-luciferase; AID 720524; shares compounds with Nrf2 inh; Potency, µM (top dose mostly 46.1 µM), without a hit: at the top dose activity change, negative = inhibition, hits mostly inhibitors; 74% of 1,400 active; A549 ARE-firefly luciferase reporter, luminescence; note: potency is the fitted concentration of half-maximal effect; % is set by controls: 0 for no effect and ±100 for the full control effect; nearly all actives have a fitted effect of over 65% in size
* hit, by the source's call. The list is not random: actives were taken first. Their share in the collection is about 3.2%. Unless noted, calls come from the whole dose curve; as a rule, active = well fitted curve in the direction sought with a large enough effect; inconclusive = small, poorly fitted or top-dose-only effect, or another doubt; inactive = no such curve, though single readings can be large; an effect the other way counts as inactive or inconclusive.

Screening c1ccc(-n2ncc3c(NCc4ccco4)ncnc32)cc1 returned IL-2 act -1.3, p53 reactivator 20.4%, Nrf2 inh inconclusive, A549 tox-1 -7.3%, Nrf2 ARE act 4.1% and BRCA1 expr up 23.8%.
Cc1ccccc1/C=C/c1cc[n+](C)cc1 was read as IL-2 act -0.9, p53 reactivator 7.6%, Nrf2 inh 1.3µM*, A549 tox-1 -8.1%, Nrf2 ARE act 14.3%, BRCA1 expr up -6.3%, FLuc counter 3 4.4%, A549 tox-2 -12.5% and ARE-Fluc inh 23.1µM*.
For CCOc1cc(/C=N\NC(=O)c2ccc(NC(=O)C(C)(C)C)cc2)ccc1OC(=O)c1cccc(C)c1 the results were IL-2 act -0.6, p53 reactivator -13.7%, Nrf2 inh 5.17µM*, A549 tox-1 -3.0%, Nrf2 ARE act -0.6%, BRCA1 expr up -69.1%, FLuc counter 3 -0.1%, A549 tox-2 -2.6% and ARE-Fluc inh 14.6µM*.
For O=C(c1ccccn1)N1CCN(c2ccc(C(F)(F)F)cn2)CC1 the results were IL-2 act -1.4, p53 reactivator -8.4%, Nrf2 inh inconclusive, A549 tox-1 -2.6%, Nrf2 ARE act -0.5% and BRCA1 expr up 0.1%.
Cc1cccc(N2CCN(C(=O)CCNS(=O)(=O)c3ccc4c(c3)CCC(=O)N4)CC2)c1C was read as IL-2 act 18.4, p53 reactivator -14.0%, Nrf2 inh 5.8µM*, Nrf2 ARE act -0.7%, BRCA1 expr up -61.3%, FLuc counter 3 0.8%, A549 tox-2 0.9% and ARE-Fluc inh inconclusive.
`CCC1CN(C(=O)Nc2ccccc2C(F)(F)F)c2ccccc2O1` (centres undefined) gave Nrf2 inh inconclusive, A549 tox-1 inconclusive and Nrf2 ARE act 0.4%.
Screening CC(=O)OCC(=O)[C@@]1(O)CC[C@H]2[C@@H]3CCC4=CC(=O)C=C[C@]4(C)[C@@]3(Cl)[C@@H](Cl)C[C@@]21C returned IL-2 act -0.6, p53 reactivator -3.2%, Nrf2 inh 8.2µM*, A549 tox-1 inconclusive, Nrf2 ARE act -0.9%, BRCA1 expr up -16.5%, FLuc counter 3 1.9%, A549 tox-2 -6.1% and ARE-Fluc inh 1.3µM*.
Screening CC[N+](CC)(CC)c1ccc(/C=C/c2ccc3ccccc3n2)cc1 returned BRCA1 expr up -55.5%, FLuc counter 3 23.9µM*, A549 tox-2 9.2µM* and ARE-Fluc inh 2.06µM*.
`COc1ccc(-c2nsc(NC(=O)c3oc4ccccc4c3C)n2)cc1` gave Nrf2 inh -20.1%, A549 tox-1 2.7% and Nrf2 ARE act 0.1%.
`O=S(=O)(Nc1nc2ccccc2nc1N1CCc2ccccc2C1)c1ccc(Br)cc1` gave IL-2 act -2.9, p53 reactivator inconclusive, Nrf2 inh inconclusive, A549 tox-1 -17.9%, Nrf2 ARE act 15.5% and BRCA1 expr up -64.8%.
Cc1nc(SCC(=O)N2CCOCC2)c2c(C)c(C)sc2n1 was read as IL-2 act -0.6, p53 reactivator -15.0%, Nrf2 inh -1.9%, A549 tox-1 1.2%, Nrf2 ARE act 5.0% and BRCA1 expr up -0.3%.
Screening CN1/C(=C/c2cccc[n+]2C)Sc2ccccc21 returned IL-2 act -1.7, p53 reactivator 21.0%, Nrf2 inh 0.82µM*, A549 tox-1 11.6µM*, Nrf2 ARE act -0.6%, BRCA1 expr up -19.2%, FLuc counter 3 -1.2%, A549 tox-2 inconclusive and ARE-Fluc inh 2.06µM*.
For COc1ccccc1N1CCN(C(=O)C2CCCN(S(=O)(=O)c3ccc4c(c3)CCCN4C(C)=O)C2)CC1 (centres undefined) the results were IL-2 act -2.2, p53 reactivator -4.3%, Nrf2 inh 9.2µM*, A549 tox-1 -10.7%, Nrf2 ARE act 0.1%, BRCA1 expr up -6.5%, FLuc counter 3 -0.7%, A549 tox-2 -0.6% and ARE-Fluc inh 9.2µM*.
O=S(=O)(c1ccc2c(c1)OCCO2)N1CCN(S(=O)(=O)c2c(Cl)cc(C(F)(F)F)cc2Cl)CC1 was read as Nrf2 inh -5.2% and A549 tox-1 -5.8%.
`Cc1ccc(-c2csc3nc(-c4ccncc4)[nH]c(=O)c23)cc1` gave IL-2 act 4.1, p53 reactivator 6.1%, Nrf2 inh inconclusive, A549 tox-1 -6.7%, Nrf2 ARE act 0.2%, BRCA1 expr up 27.2%, FLuc counter 3 -27.7%, A549 tox-2 -12.3% and ARE-Fluc inh 1.84µM*.
`Cc1ccc2nc(C(F)(F)F)c(C#N)c(N)c2c1` gave IL-2 act -4.0, p53 reactivator inconclusive, Nrf2 inh 3.66µM*, A549 tox-1 inconclusive, Nrf2 ARE act -1.9%, BRCA1 expr up -94.6%, FLuc counter 3 -12.1%, A549 tox-2 -26.0% and ARE-Fluc inh 7.31µM*.
For CCCCC(=O)O[C@]1(C(=O)CO)CC[C@H]2[C@@H]3CCC4=CC(=O)CC[C@]4(C)[C@H]3[C@@H](O)C[C@@]21C the results were IL-2 act -0.4, p53 reactivator -1.8%, Nrf2 inh 0.0164µM*, A549 tox-1 -8.4%, Nrf2 ARE act -0.1%, BRCA1 expr up -1.8%, FLuc counter 3 -0.7%, A549 tox-2 -13.9% and ARE-Fluc inh 0.013µM*.
`CCCc1sc(N/N=C/c2ccccn2)nc1-c1ccc(Br)cc1` gave IL-2 act -0.6, p53 reactivator inconclusive, Nrf2 inh 2.91µM*, A549 tox-1 inconclusive, Nrf2 ARE act -0.2%, BRCA1 expr up -97.3%, FLuc counter 3 -29.3%, A549 tox-2 -29.5% and ARE-Fluc inh 5.8µM*.
Screening COc1cccc(C(=O)Nc2c(C(=O)NC(C)(C)C)oc3ccccc23)c1 returned Nrf2 inh inconclusive, A549 tox-1 5.8%, Nrf2 ARE act 0.1%, FLuc counter 3 1.3%, A549 tox-2 -13.5% and ARE-Fluc inh -15.5%.
COc1ccc(-c2cn3c(n2)sc2cc(C(=O)Nc4cc(Cl)ccc4C)ccc23)cc1 was read as Nrf2 inh 2.9%, A549 tox-1 -0.4% and Nrf2 ARE act 4.6%.
